About 14,000 (4.5%) of roughly 310,000 compounds showed an effect of 50% or more. Effects have a minus sign here. Only a selection was taken, and strong results are over-represented in it overall.
target: human ether-à-go-go-related gene (hERG) potassium channel (human, UniProt Q12809); assay: primary screen, population patch clamp on CHO cells stably expressing hERG; higher = less effect of the substance
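Note: peak tail current of the secondary pulse compared with the same well before compound.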

human ether-à-go-go-related gene (hERG) potassium channel, sequence (Q12809 whole entry, looked up): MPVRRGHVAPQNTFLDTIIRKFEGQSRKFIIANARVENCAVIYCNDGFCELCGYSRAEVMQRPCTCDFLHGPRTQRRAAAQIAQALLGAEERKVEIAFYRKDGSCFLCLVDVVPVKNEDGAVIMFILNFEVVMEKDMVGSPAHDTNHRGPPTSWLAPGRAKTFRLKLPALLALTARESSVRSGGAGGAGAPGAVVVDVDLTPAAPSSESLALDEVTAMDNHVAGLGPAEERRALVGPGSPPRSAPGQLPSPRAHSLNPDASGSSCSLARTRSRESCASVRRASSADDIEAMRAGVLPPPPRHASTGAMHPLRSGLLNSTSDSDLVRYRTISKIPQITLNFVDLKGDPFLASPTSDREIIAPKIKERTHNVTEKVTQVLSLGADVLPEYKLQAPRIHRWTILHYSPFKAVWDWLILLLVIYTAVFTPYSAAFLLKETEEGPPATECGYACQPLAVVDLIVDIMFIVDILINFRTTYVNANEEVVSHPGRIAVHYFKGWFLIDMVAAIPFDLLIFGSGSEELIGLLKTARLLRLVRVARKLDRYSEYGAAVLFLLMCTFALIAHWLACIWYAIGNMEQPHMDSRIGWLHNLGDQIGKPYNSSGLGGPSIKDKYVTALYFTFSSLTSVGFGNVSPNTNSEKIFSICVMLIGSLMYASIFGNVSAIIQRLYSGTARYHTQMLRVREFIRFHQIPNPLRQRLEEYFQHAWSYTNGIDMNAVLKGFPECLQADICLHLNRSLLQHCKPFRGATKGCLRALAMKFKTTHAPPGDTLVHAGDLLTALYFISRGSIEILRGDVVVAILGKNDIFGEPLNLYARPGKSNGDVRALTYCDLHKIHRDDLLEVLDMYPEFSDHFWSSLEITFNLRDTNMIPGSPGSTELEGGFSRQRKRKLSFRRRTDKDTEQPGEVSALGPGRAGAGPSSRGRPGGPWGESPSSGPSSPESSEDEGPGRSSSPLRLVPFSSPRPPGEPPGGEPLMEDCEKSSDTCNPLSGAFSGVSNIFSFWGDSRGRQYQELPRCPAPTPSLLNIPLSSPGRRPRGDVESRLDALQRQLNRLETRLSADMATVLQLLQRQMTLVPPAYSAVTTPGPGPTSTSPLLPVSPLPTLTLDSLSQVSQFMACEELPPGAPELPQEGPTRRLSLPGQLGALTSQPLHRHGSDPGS

SMILES | hERG current change (%, negative = inhibition) at 10uM [%]
COc1ccc(S(=O)(=O)N(CC(=O)NCc2ccccn2)c2ccc(Cl)cc2)cc1 | 13.3
CCOc1ccccc1NC(=O)CSc1ccc2nnc(-c3cccnc3)n2n1 | -61.9
O=C1CCC(C(=O)NCCN2C(=O)S/C(=C\c3cccnc3)C2=O)=NN1 | 2.26
Cc1csc(SCCN2C(=O)c3ccccc3C2=O)n1 | 2.6
CCN1C(=O)/C(=C2/C=Cc3cc(C)ccc3N2CC)N(C)C1=S | -54.8
O=C(O)C(=O)O.c1ccc(CN2CCN(CCOCCOc3ccc4c(c3)CCC4)CC2)cc1 | -5.19
O=C(CCC(=O)NNC(=O)c1ccc([N+](=O)[O-])cc1)NCc1ccccc1 | 10.9
CCCOc1ccc(-c2c(C(=O)N/N=C/c3ccccc3)nnn2-c2nonc2N)cc1 | 4.98
COc1ccc(CN2CCN(Cc3cccc(OC)c3)C(CCO)C2)cc1 (stereo not shown) | -45.8
CC1CCN(c2nc(N3CCCCC3)nc(N3CCCCC3)n2)CC1 | 9.57
COC(=O)C1=C(c2ccc(OC(F)(F)F)cc2)C[C@@H]2CC[C@H]1N2C(=O)N1CCCC1 | -47.9
COc1ccc(N2C(=O)CCC(C(=O)N3CCC(C(N)=O)CC3)C2c2ccc(F)cc2)cc1 (stereo not shown) | -2.18
COc1cc(/C=N/N(C)C2=NS(=O)(=O)c3ccccc32)cc(OC)c1OC | 7.82
Cc1c(Cl)cccc1Nc1nc(N)nc(CN2CCc3ccccc3C2)n1 | -33
CC(/C=C1\SC(=S)N(CCCC(=O)Nc2ccc(C(=O)O)c(O)c2)C1=O)=C\c1ccccc1 | 7.47
COCCn1c(CN2CCN(c3ccc(OC)cc3)CC2)nc2c1c(=O)n(C)c(=O)n2C | -9.23

SMILES | hERG current change (%, negative = inhibition) at 10uM [%]
CCN1CCCC1Cn1cnc2c([nH]c3cccc(Cl)c32)c1=O (stereo not shown) | -67.2
O=C(CCN1C(=O)/C(=C/c2ccccc2F)SC1=S)NCCCn1ccnc1 | -38.1
CC(=O)Nc1ccc(C(=O)N/N=C/c2ccncc2)cc1 | 0.536
COC(=O)[C@@]1(Cc2ccc(F)cc2)[C@H]2c3cc(C(=O)N(C)C)n(Cc4ccccn4)c3C[C@H]2CN1C(=O)c1ccccc1 | -53.4
CCOc1ccccc1CN1CCCC(C(=O)Nc2cccc(-n3cccn3)c2)C1 (stereo not shown) | -69.5
COc1ccc(NC2=C(NC(C)=O)C(=O)c3ccccc3C2=O)cc1 | 13.5
O=C(Nc1ccc(CN2CCOCC2)cc1)c1ccc(Br)cc1 | 3.54
Cc1cccc(OS(=O)(=O)NC(=O)OCC2CCCN3CCCCC23)c1 (stereo not shown) | 15.1
Cc1cc(C)nc(/N=C(\N)N2CCCCCC2)n1 | -3.86
Cl.OCCN1CCN(CC(O)COCC2COc3ccccc3O2)CC1 (stereo not shown) | 33.4
Cc1ccc(C)c(NC(=S)N/N=C2\CCc3ccccc32)c1 | 9.03
CCOc1cc2c(cc1OCC)-n1cccc1C(c1ccc(OC(F)F)cc1)NC2.Cl (stereo not shown) | -65.3
COc1ccc(C(=O)NCCC2=CCCCC2)cc1 | -9.79
CC(C)C[C@H]1CN=C(Nc2ccccc2)N1CC1CCCC1 | -24
O=C(NCc1ccc(Cl)cc1)C(=O)NCC(c1cccnc1)N1CCN(c2ccc(F)cc2)CC1 (stereo not shown) | -45.5
